Source: PubChem BioAssay (NCATS)
Where “and” joins values, the source holds several entries; their conditions need not be identical. Identical values can stand only once. Records with an inconclusive call do not appear. Calls of active or inactive are those of the source. Unless noted, the call rests on the fitted dose curve; in most records, active means well fitted curve in either direction with a large enough effect (not every such curve was filed as active); inconclusive means small, poorly fitted or top-dose-only effect, or another doubt; inactive means flat fitted curve, though single readings scatter.

Columns and labels:
[1] = AP1 Signaling Pathway (AID 357);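 further: ME-180 reporter cells stimulated with EGF at its EC50 level; on the % scale 0 is the no-effect control and ±100 the full control effect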
Summary of the method: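 Read-out was the 460nm/530nm emission ratio (excitation 405nm) after CCF4 loading for 2.5 hours at room temperature. Cells carried an AP-1-driven beta-lactamase reporter, were stimulated with EC50 EGF plus compound for 5 hours, and AC50 values came from titrations.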

[2] = NFAT Signaling Pathway (AID 444);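 further: carbachol stimulus at about its EC50 of 1 µM final; on the % scale 0 is the no-effect control and ±100 the full control effect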
Summary of the method: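 Jurkat cells carrying an NFAT-driven β-lactamase reporter and co-transfected muscarinic M1 receptor were treated with compound plus carbachol (1 uM final, an EC50 level) for 5 h at 37 °C. CCF4 loading followed for 1 h at RT; 460/530 nm ratio gave %activity.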

[3] = Stat Signaling Pathway (AID 446); details: ME-180 SIE beta-lactamase reporter, IL-6 stimulated, 5 h;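 further: ME-180 cervical cancer cells given 40 pM IL-6 alongside compound; SIE-controlled beta-lactamase reporter measured as 460/530 nm FRET emission ratio; on the % scale 0 is the no-effect control and ±100 the full control effect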
Summary of the method: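 ME-180 cells carrying a SIE-driven beta-lactamase reporter are stimulated with 40 pM IL-6 for 5 h at 37C in the presence of compound. The 460/530 nm FRET substrate ratio is read after 2.5 h at RT. Data are normalised to 300 pM IL-6 and to 125 nM JAK inhibitor controls.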

[4] = target: Glucocorticoid receptor (Homo sapiens) (UniProt P04150); experiment: GR-GFP Redistribution (AID 450;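 active means compounds whose dose series gives a full or clear partial fitted curve of increased nuclear translocation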; further: potency means the concentration at half of the fitted maximal effect); details: U2OS GR-GFP nuclear translocation, laser cytometry, 2 h
[5] = target: Glucocorticoid receptor (Homo sapiens) (UniProt P04150); experiment: GR-EFC Redistribution (AID 451; calls by dose curve; further: potency means the concentration at half of the fitted maximal effect); details: CHO-K1 GR-EFC translocation, beta-gal luminescence, 2 h
Summary of the method: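 CHO-K1 cells stably expressing nuclear-localized β-gal enzyme acceptor and GR fused C-terminally to the enzyme donor fragment; ligand-driven nuclear translocation restores β-gal by complementation. Compounds titrated up to 46 uM final, 2 h at 37 °C; luminescence read.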

[6] = target: Mitogen-activated protein kinase 10 (Mus musculus) (UniProt Q61831); experiment: JNK3 AlphaScreen Assay (AID 530);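 further: kinase came from lysate of stimulated human HepG2 cells; signal reports phosphorylation of biotinylated GST-cJun 1-79 at Ser73 with 10 µM ATP; on the % scale 0 is the no-effect control and ±100 the full control effect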
Summary of the method: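 Inhibitors reduce antibody binding to phosphorylated biotin-cJun, lowering AlphaScreen luminescence. Lysates from HepG2 cells pre-activated by IL-1beta plus TNF-alpha supplied JNK3; compounds were titrated.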

[7] = target: Cytochrome P450 1A2 (Homo sapiens) (UniProt P05177); experiment: p450-cyp1a2 (AID 410; calls by dose curve; further: potency means the concentration at half of the fitted maximal effect)
Summary of the method: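 Luminescent readout of luciferin formed from Luciferin-ME by human CYP1A2; data normalized against complete inhibition by 57 uM furafylline. Enzyme 20nM, substrate 100uM at Km, 100mM KPO4 buffer, 60 min reaction at room temperature.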

[8] = Cell Viability - BJ (AID 421; calls by dose curve;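 further: potency means the concentration at half of the fitted maximal effect; cells exposed to compound for 40 hours at 37 °C before readout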); details: BJ fibroblast viability, qHTS
Summary of the method: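 Normal human BJ foreskin fibroblasts, 1500/well in complete medium, treated 40 hr at 37 °C. Cellular ATP by CellTiter-Glo luminescence; normalized to DMSO and 100 uM tamoxifen, AC50 from Hill fit.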

[9] = Cell Viability - HepG2 (AID 433; calls by dose curve;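 further: potency means the concentration at half of the fitted maximal effect; potency for ATP loss meaning cytotoxicity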); details: qHTS
Summary of the method: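 Read-out is luciferase-based quantitation of cellular ATP as a measure of viable HepG2 cells after 40 h treatment at 37 °C. Signal decrease is scaled between DMSO-only and 100 uM tamoxifen controls, with AC50 fitted by the Hill equation.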

[10] = Cell Viability - MRC5 (AID 434; calls by dose curve;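 further: potency means the concentration at half of the fitted maximal effect; potency reflects cytotoxicity seen as loss of intracellular ATP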); details: MRC5 lung fibroblast viability, qHTS
Summary of the method: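 MRC5 normal human lung fibroblasts (1500/well) were treated with compounds for 40 hr at 37 °C in complete medium, and viable cells were measured as intracellular ATP by CellTiter-Glo luminescence. AC50 came from Hill fits, normalized to DMSO and 100 uM tamoxifen.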

[11] = Cell Viability - HUV-EC-C (AID 542; active means well fitted curve in the direction sought with a large enough effect; an effect the other way counts as inactive or inconclusive; further: nearly all actives have a fitted effect of over 35% in size; further: potency means the concentration at half of the fitted maximal effect)
Summary of the method: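 qHTS cytotoxicity: HUV-EC-C, 1000 cells/well, 5 hr settle, compound 40 hr 37 °C, CellTiter-Glo, luminescence. AC50 via Hill equation.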

[12] = Cell Viability - SH-SY5Y (AID 544; active means well fitted curve in the direction sought with a large enough effect; an effect the other way counts as inactive or inconclusive; further: nearly all actives have a fitted effect of over 55% in size; further: potency means the concentration at half of the fitted maximal effect;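 on viability change, negative = cytotoxic: 0% = DMSO alone and -100% = 100 µM tamoxifen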); details: SH-SY5Y neuroblastoma cell viability; viability change, negative = cytotoxic: at 92.2 µM (top of the series)
Summary of the method: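 Luminescent ATP read-out (CellTiter-Glo) measures loss of viable SH-SY5Y neuroblastoma cells after 40 hr compound exposure at 37 °C. AC50 values derive from standard Hill modelling of qHTS concentration-response data.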

[13] = Cell Viability - Renal Proximal Tubule (AID 545; active means well fitted curve in the direction sought with a large enough effect; an effect the other way counts as inactive or inconclusive; further: nearly all actives have a fitted effect of over 40% in size; further: potency means the concentration at half of the fitted maximal effect;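 on activity change, negative = cytotoxicity: 0% = DMSO only and -100% = 100 µM tamoxifen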); details: renal proximal tubule cells viability, primary cells of rat origin; activity change, negative = cytotoxicity: at 91.7 µM (top of the series)
Summary of the method: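 Luminescent ATP signal (CellTiter-Glo) served as the viability read-out after 40 hr compound exposure of freshly isolated rat proximal tubule cells at 37 °C. Concentration-dependent ATP loss was fitted with the Hill equation to give AC50.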

[14] = Cell Viability - Mesenchymal (AID 546; active means well fitted curve in the direction sought with a large enough effect; an effect the other way counts as inactive or inconclusive;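 further: cells exposed to compound for 40 hours before reading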; further: potency means the concentration at half of the fitted maximal effect;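 on activity change, negative = cytotoxicity: 0% = DMSO only and -100% = 100 µM tamoxifen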); details: mesenchymal cells viability, qHTS; activity change, negative = cytotoxicity: at 91.7 µM (top of the series)
Summary of the method: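 Normal human renal glomerulus-derived kidney mesenchymal cells, 1000 per well in complete medium, were treated with compounds for 40 hr at 37 °C. Viability was read as intracellular ATP by CellTiter-Glo luminescence; AC50 values came from Hill-equation fits of qHTS concentration-response data.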

[15] = Cell Viability - Jurkat (AID 426;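 active means dose-dependent loss of cell ATP signal giving a full or clear fitted curve, ranked by lower potency value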; further: potency means the concentration at half of the fitted maximal effect); details: qHTS
Summary of the method: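 qHTS, 1536-well; Jurkat E6-1, 5000 cells/well, complete medium; cpd 40 hr, 37 °C; CellTiter-Glo 20 min RT; luminescence. AC50 by Hill fit.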

[16] = Cell Viability - SK-N-SH (AID 435; calls by dose curve;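 further: potency means the concentration at half of the fitted maximal effect; compound exposure lasted 40 h at 37 °C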); details: SK-N-SH neuroblastoma cell viability qHTS
Summary of the method: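 Luminescent ATP signal served as the viability read-out after 40 hours of compound treatment of human neuroblastoma SK-N-SH cells. Concentration-response data, scaled between DMSO and 100 uM tamoxifen, gave AC50 values by standard Hill modeling.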

[17] = Cell Viability - N2a (AID 540; active means well fitted curve in the direction sought with a large enough effect; an effect the other way counts as inactive or inconclusive; further: nearly all actives have a fitted effect of over 45% in size; further: potency means the concentration at half of the fitted maximal effect;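 on activity change, negative = cytotoxicity: plate controls were DMSO alone for no effect and tamoxifen control for full effect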); details: N2a mouse neuroblastoma cell viability; activity change, negative = cytotoxicity: at 92.2 µM (top of the series)
Summary of the method: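 Luminescent ATP signal (CellTiter-Glo, 20 min at room temperature) served as the viability read-out after N2a cells were treated with compounds for 40 hours at 37 °C. Concentration-response data were fitted to the Hill equation for AC50.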

[18] = Cell Viability - H-4-II-E (AID 543; active means well fitted curve in the direction sought with a large enough effect; an effect the other way counts as inactive or inconclusive; further: nearly all actives have a fitted effect of over 35% in size; further: potency means the concentration at half of the fitted maximal effect)
Summary of the method: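 Luminescent ATP signal (CellTiter-Glo) served as the viability read-out, with cytotoxicity seen as a concentration-dependent ATP drop. Cells were treated for 40 hours in complete medium. AC50 values derive from Hill-equation modelling.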

[19] = Cell Viability - Hek293 (AID 427;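 active means compounds whose dose-response curve shows a full or clear partial loss of cell viability, called from curve shape rather than a numeric limit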;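 further: potency means the concentration at half of the fitted maximal effect; cells exposed to compound for 40 hours at 37 °C before reading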); details: qHTS
Summary of the method: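 HEK293 cells in complete medium were exposed to compound for 40 hr at 37 °C, then cellular ATP was read by CellTiter-Glo luminescence. Data were normalized to DMSO (basal) and 100 uM tamoxifen (100% inhibition), and AC50 came from Hill fits.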

Sequence of Glucocorticoid receptor (Homo sapiens) (P04150 whole entry, looked up, the tested form may be a part): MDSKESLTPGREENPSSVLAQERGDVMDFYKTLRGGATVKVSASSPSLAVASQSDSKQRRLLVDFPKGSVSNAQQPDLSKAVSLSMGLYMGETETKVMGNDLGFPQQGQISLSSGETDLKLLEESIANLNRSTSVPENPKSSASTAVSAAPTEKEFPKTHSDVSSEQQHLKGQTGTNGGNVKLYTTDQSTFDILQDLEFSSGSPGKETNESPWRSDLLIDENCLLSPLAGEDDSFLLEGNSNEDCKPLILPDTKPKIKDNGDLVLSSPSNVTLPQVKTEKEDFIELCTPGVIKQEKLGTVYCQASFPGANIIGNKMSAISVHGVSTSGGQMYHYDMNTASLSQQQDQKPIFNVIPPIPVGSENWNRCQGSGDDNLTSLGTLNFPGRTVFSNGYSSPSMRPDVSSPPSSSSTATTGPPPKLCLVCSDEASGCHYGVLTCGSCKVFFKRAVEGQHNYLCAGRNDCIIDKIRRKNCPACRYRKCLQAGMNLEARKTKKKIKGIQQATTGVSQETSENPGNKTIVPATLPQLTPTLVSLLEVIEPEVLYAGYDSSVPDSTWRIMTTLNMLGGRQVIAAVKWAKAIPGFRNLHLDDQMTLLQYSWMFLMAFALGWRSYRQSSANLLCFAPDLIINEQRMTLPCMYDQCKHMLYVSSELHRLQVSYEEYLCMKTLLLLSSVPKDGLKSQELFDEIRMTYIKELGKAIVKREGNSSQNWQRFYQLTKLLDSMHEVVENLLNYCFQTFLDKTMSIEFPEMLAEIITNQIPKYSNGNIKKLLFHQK
Sequence of Cytochrome P450 1A2 (Homo sapiens) (P05177 whole entry, looked up): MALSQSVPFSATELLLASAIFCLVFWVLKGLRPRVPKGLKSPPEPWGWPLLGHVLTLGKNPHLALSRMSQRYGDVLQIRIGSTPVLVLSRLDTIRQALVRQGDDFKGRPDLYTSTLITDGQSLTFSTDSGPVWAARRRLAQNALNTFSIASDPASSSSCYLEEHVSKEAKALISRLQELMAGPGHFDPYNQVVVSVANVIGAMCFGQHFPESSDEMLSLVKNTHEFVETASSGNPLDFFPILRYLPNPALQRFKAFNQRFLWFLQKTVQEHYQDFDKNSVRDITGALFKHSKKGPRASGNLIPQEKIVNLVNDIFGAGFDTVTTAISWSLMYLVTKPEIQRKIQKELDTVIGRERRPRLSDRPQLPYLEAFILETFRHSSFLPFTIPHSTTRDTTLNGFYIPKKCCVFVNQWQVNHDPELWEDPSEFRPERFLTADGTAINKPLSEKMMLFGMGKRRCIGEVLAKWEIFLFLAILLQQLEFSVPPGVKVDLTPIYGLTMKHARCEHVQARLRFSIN

NC(N)=Nc1nc(CSCC/C(N)=N/S(N)(=O)=O)cs1
inactive: outcome [1] | outcome [2] | activity, negative = inhibition ([3]; at 17.2 µM (top of the series)) 12% and 11.5% | activity, negative = inhibition ([3]; at 38 µM (top of the series)) 1.63% | Potency [4] > 46 µM and > 20.6 µM | Potency [5] > 46 µM and > 20.6 µM | outcome [6]

CC(=O)CCCCn1c(=O)c2c(ncn2C)n(C)c1=O
inactive: outcome [1] | outcome [2] | activity, negative = inhibition ([3]; at 17.2 µM (top of the series)) -10.5% | activity, negative = inhibition ([3]; at 38 µM (top of the series)) 9.49% | Potency [4] > 46 µM and > 20.6 µM | Potency [5] > 46 µM and > 20.6 µM | outcome [6]
active: Potency [7] 31.6 µM and 12.6 µM

CC(C)OC(=O)C(C)(C)Oc1ccc(C(=O)c2ccc(Cl)cc2)cc1
inactive: outcome [1] | Potency [4] > 46 µM and > 20.6 µM | Potency [5] > 46 µM and > 20.6 µM
active: Potency [7] 12.6 µM and 5.01 µM

O=C1NCC2(CCN(CCc3ccccc3)CC2)O1
inactive: outcome [1] | Potency [7] | outcome [2] | activity, negative = inhibition ([3]; at 17.2 µM (top of the series)) 8.61% | activity, negative = inhibition ([3]; at 38 µM (top of the series)) 4.62% | Potency [4] > 46 µM and > 20.6 µM | Potency [5] > 46 µM and > 20.6 µM | outcome [6]

C[C@@H](O)[C@H]1C(=O)N2C(C(=O)O)=C(S[C@@H]3CN[C@H](C(=O)N(C)C)C3)[C@H](C)[C@H]12
inactive: outcome [1] | Potency [7] | outcome [2] | activity, negative = inhibition ([3]; at 17.2 µM (top of the series)) -18.6% | Potency [4] > 20.6 µM | Potency [5] > 20.6 µM | outcome [6]

C[N+](C)(C)CC(=O)O
inactive: outcome [1] | Potency [7] | outcome [2] | activity, negative = inhibition ([3]; at 38 µM (top of the series)) -8.86% | outcome [6]

CC(=O)O[C@]1(C(C)=O)CC[C@H]2[C@@H]3C=C(Cl)C4=CC(=O)[C@@H]5C[C@@H]5[C@]4(C)[C@H]3CC[C@@]21C
inactive: Potency [8] > 92 µM | Potency [9] > 92 µM | Potency [10] > 92 µM | outcome [6] | Potency [11] | Potency [12] | Potency [13] | Potency [14]

CC1=C(/C=C/C(C)=C/C=C/C(C)=C/C(=O)Nc2ccc(O)cc2)C(C)(C)CCC1
active: Potency [8] 30.8 µM | Potency [15] 2.16 µM | Potency [9] 34.9 µM | Potency [10] 24.7 µM | Potency [16] 7.43 µM | Potency [17] 31.6 µM | Potency [11] 31.6 µM | Potency [18] 20 µM | Potency [12] 12.6 µM | Potency [13] 20 µM | Potency [14] 31.6 µM
inactive: outcome [6]

CCCCCCCCCCCC1=C(O)C(=O)C=C(O)C1=O
inactive: Potency [7] | Potency [4] > 46 µM | Potency [5] > 46 µM | outcome [6]

CC(C(=O)O)c1ccc(-c2ccccc2)c(F)c1 (stereo not drawn)
inactive: outcome [1] | outcome [2] | activity, negative = inhibition ([3]; at 17.2 µM (top of the series)) -6.1% | Potency [4] > 20.6 µM

O=c1[nH]cnc2c1ncn2[C@H]1CC[C@@H](CO)O1
inactive: Potency [8] > 92 µM | Potency [15] > 92 µM | Potency [19] > 92 µM | Potency [9] > 92 µM | Potency [10] > 92 µM | Potency [16] > 92 µM | Potency [17] | Potency [11] | Potency [18] | Potency [12] | Potency [13] | Potency [14]

O=c1c(O)c(-c2ccc(O)cc2)oc2cc(O)cc(O)c12
inactive: Potency [8] > 92 µM | Potency [15] > 92 µM | Potency [19] > 92 µM | Potency [9] > 92 µM | Potency [10] > 92 µM | Potency [16] > 92 µM | Potency [4] > 20.6 µM and > 46 µM | Potency [5] > 20.6 µM and > 46 µM | outcome [6] | Potency [17] | Potency [11] | Potency [13] | Potency [14]

CC(C)NCC(O)COc1cccc2[nH]ccc12 (stereo not drawn)
inactive: outcome [1] | outcome [2] | activity, negative = inhibition ([3]; at 17.2 µM (top of the series)) 24.1% | Potency [4] > 20.6 µM

CS(=O)c1ccc(-c2nc(-c3ccc(F)cc3)c(-c3ccncc3)[nH]2)cc1 (stereo not drawn)
inactive: Potency [4] > 46 µM | Potency [5] > 46 µM
active: Potency [7] 631 nM and 3.98 µM

O=c1cc(-c2ccccc2)oc2cc(O)c(O)c(O)c12
active: Potency [7] 398 nM and 501 nM
inactive: Potency [4] > 46 µM | Potency [5] > 46 µM | outcome [6]
